Each structure is given as a SMILES string. The whole screen tested about 330,000 compounds, of which about 1,300 (0.39%) were called active. Shown is part of a subset that was picked to be rich in actives. Values without a mark were called inactive.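 Rule for the calls: active = percent inhibition above a cutoff equal to the mean of all tested compounds plus 3 SD (cut at about 15% in these data); inactive = the rest.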

Sequence of Protein-arginine deiminase type-4 (Homo sapiens) (Q9UM07 whole entry, looked up): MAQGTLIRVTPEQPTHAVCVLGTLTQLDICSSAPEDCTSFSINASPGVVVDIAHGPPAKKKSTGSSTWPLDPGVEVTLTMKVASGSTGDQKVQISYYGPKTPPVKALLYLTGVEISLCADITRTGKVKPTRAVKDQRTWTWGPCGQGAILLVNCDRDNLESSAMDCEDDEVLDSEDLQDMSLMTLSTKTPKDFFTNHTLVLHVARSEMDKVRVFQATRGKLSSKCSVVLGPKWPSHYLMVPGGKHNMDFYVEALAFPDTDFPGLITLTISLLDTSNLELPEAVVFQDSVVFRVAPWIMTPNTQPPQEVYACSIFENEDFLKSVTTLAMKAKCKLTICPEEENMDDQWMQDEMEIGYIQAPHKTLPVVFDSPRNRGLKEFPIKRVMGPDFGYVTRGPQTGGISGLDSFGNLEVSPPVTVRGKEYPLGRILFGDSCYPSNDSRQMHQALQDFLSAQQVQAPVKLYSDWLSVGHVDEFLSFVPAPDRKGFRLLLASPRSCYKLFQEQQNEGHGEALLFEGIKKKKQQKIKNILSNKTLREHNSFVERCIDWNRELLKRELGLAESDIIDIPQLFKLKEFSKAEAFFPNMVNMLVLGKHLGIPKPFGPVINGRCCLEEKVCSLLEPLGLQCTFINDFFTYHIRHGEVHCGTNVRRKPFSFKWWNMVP

This test addresses Protein-arginine deiminase type-4 (Homo sapiens) (UniProt Q9UM07). Description: protein arginine deiminase 4 enzyme blockade – biochemical, fluorescence polarization, 1536-well format, primary screen (AID 485272).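 Note: 0% = PAD4 with RCA probe and DMSO and 100% = probe without PAD4.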 The settings on record: recombinant PAD4, RCA probe fluorescence polarization; at 6.36 µM; active compounds read high.
Take `COc1ccc(CN2CCN(c3ccccc3F)CC2)c(OC)c1`: the inhibition is -6.62%.
On to `COc1cc(Cn2c(N)c(C(=O)NCc3ccco3)c3nc4ccccc4nc32)cc(OC)c1OC`, for which the inhibition is -2.07%.
On to `O=C(COc1ccc2ccccc2c1)N1CCN(Cc2ccncc2)CC1`, for which the inhibition was 3.09%.
Regarding `CC(C)N(CC#CCC1(O)c2ccccc2-c2ccccc21)C(C)C`, the inhibition is 2.13%.
For the compound `Cc1cccc(-n2c(O)c(C=NC34CN5CN(CN(C5)C3)C4)c(=O)[nH]c2=O)c1`, the inhibition is 6.25%.
For the compound `Cc1ccc(N2C(=O)NC(=O)C(CCc3ccncc3)(Cc3cccc(Cl)c3Cl)C2=O)cc1` (stereo not given), the inhibition was 1.57%.
Turning to `CCOC(=O)c1c(N)n(Cc2ccccc2)c2nc3ccccc3nc12`, the inhibition is 42.1% (active).
Regarding `COc1ccccc1C1=NCc2nnc(CSC)n2-c2ccc(Cl)cc21`, the inhibition is 21.5% (active).
For the compound `CN1CCN(Cc2ccccc2C(F)(F)F)CC1`, the inhibition is 6.58%.
Take `CC/C(=N\NC(=O)c1ccccc1O)c1c(O)n(Cc2ccccc2)c(=O)[nH]c1=O`: the inhibition is -6.35%.

In general, inhibition refers to the drop in the measured response relative to a control, in per cent.

Values taken from PubChem BioAssay AID485272 (The Scripps Research Institute Molecular Screening Center, 2010).
